# Results: PubChem BioAssay (NCATS)
# Results filed as inconclusive are left out. Entries that show only a call come without a potency. Calls of active or inactive are those of the source. Calls come from the whole dose curve; as a rule, active = well fitted cell-killing curve with a large enough effect; inconclusive = small, poorly fitted or top-dose-only effect, or effect the other way; inactive = no such curve, though single readings can be large or run the other way.
# Test: Quantitative High-Throughput drug screen in 47 multiple myeloma cell lines against the NCATS MIPE library collection: OCIMY7_PLB cell viability assay (AID 1918987); note: nearly all actives have a fitted effect of over 65% in size
# Settings: OCI-MY7 myeloma viability, CellTiter-Glo ATP, 48 h; viability (% of DMSO): at 45.8 µM (top of the series)
# Outline: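 500 cells/well per myeloma line exposed to pinned MIPE 4.0 compounds for 48 h at 37 °C, 5% CO2. Viability read as ATP by CellTiter-Glo luminescence, normalised to DMSO-only (100%) and media-only (0%) wells.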
# Potency is the fitted concentration of half-maximal effect.
row,Compound,Potency
1,CC1C(=O)OC2C(O)C34C5CC(C(C)(C)C)C36C(OC(=O)C6O)OC4(C(=O)O5)C12O (stereo not given),inactive
2,C[C@@H](NC(=O)c1ncnc(N)c1Cl)c1ncc(C(=O)Nc2cc(C(F)(F)F)c(Cl)cn2)s1,7.43 µM (active)
3,CN(C)CC[C@H](CSc1ccccc1)Nc1ccc(S(=O)(=O)NC(=O)c2ccc(N3CCN(Cc4ccccc4-c4ccc(Cl)cc4)CC3)cc2)cc1[N+](=O)[O-],0.209 µM (active)
4,C[C@@H]1C[C@H]2[C@@H]3CCC4=CC(=O)C=C[C@]4(C)[C@@]3(F)[C@@H](O)C[C@]2(C)[C@@]1(O)C(=O)CO,inactive
5,CON(C)C(=O)N1N=C(c2cc(F)ccc2F)S[C@]1(CCCN)c1ccccc1,inactive
6,N#CC(c1ccnc(NCCc2cccnc2)n1)c1nc2ccccc2s1 (stereo not given),2.96 µM (active)
7,CN[C@@H]1[C@@H](O)[C@@H](O[C@@H]2[C@@H](O)[C@H](O[C@H]3O[C@H](CN)[C@@H](O)[C@H](O)[C@@H]3O)[C@@H](N)C[C@@H]2NC(=O)[C@@H](O)CN)OC[C@]1(C)O,inactive
8,CN1CCN(c2ncc(-c3cc(Cl)cc(Cl)c3Cl)c(N)n2)CC1,33.2 µM (active)
9,NS(=O)(=O)c1cc(Cl)c(Cl)c(S(N)(=O)=O)c1,inactive
10,CC(=O)NCCC(=O)N[C@@H](CCC(N)=O)C(=O)N[C@@H](CO)C(=O)N[C@@H](CCC(N)=O)C(=O)N[C@@H](CCC(N)=O)C(=O)N[C@H](C(=O)N[C@@H](Cc1ccccc1)C(=O)N[C@]1(C)CCCCCCC=CCCC[C@@](C)(C(=O)N[C@@H](CCC(N)=O)C(=O)N[C@@H](CC(N)=O)C(N)=O)NC(=O)[C@H](CC(C)C)NC(=O)[C@H](CC(C)C)NC(=O)[C@@H](CCCNC(=N)N)NC(=O)[C@H](Cc2c[nH]c3ccccc23)NC(=O)[C@H](CC(C)C)NC(=O)[C@H](CC(N)=O)NC1=O)[C@H](C)O,20.9 µM (active)
